Measured values from PubChem BioAssay AID1117319 (Southern Research Institute, 2015).
Several values for one entry are separate records, joined by “and”; a condition that tells them apart may be missing. Identical values can stand only once. Among all 260,000 compounds or so, about 1,500 (0.58%) were called active. Inconclusive results (about 5%) are left out.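 Rule for the calls: active = inhibition above a set limit at one or more doses, reproduced on every date tested; inconclusive = results disagree between test dates, or hit never tested in dose response; inactive = the rest.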 A selection follows. Potency and affinity values are given separately.

target: Virion infectivity factor (Human immunodeficiency virus type 1 group M subtype B (isolate BH10)) + Virion infectivity factor (Human immunodeficiency virus type 1 group M subtype B (isolate BRU/LAI)) + Virion infectivity factor (Human immunodeficiency virus type 1 group M subtype B (isolate PCV12)) + Virion infectivity factor (Human immunodeficiency virus type 1 group M subtype B (isolate HXB2)) + DNA dC->dU-editing enzyme APOBEC-3G (Homo sapiens) (UniProt P69720+P69721+P69722+P69723+Q9HC16); assay: HIV-1 Vif–A3G interaction blockers – biochemical, TR-FRET, GST-Vif 1-94, biotin-A3G peptide, dose response retest, primary screen (AID 1117319); settings: TR-FRET GST-Vif / biotin-A3G peptide binding; hits give high values;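 note: Vif residues 1-94 fused to GST binding biotinylated APOBEC3G peptide 110-148; 0% = full assay without inhibitor and 100% = GST in place of GST-Vif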

inhibition, inactive:
Cc1cc2c(Nc3ccc(O)cc3)ncnc2s1 -0.33%
N#CC(C#N)=C1NC2(CCCC2)Cc2ccccc21 1.13%
Cc1ccc(Nc2nc(N)nc(CN3CCN(Cc4ccc5c(c4)OCO5)CC3)n2)cc1C 3.16%
CC(C)(O)C#Cc1ccc(C(=O)NCc2ccccc2)s1 6.16%
Cc1cccc(Oc2nc(-c3cccc([N+](=O)[O-])c3)nc3ccccc23)c1C -5.88%
Cc1ccc(NC2=NC(c3ccc(F)cc3)n3c(nc(C)cc3=O)N2)cc1 (stereo unspecified) 5.66%
CC(C)(C)OC(=O)NCCCC[C@H](NC(=O)c1nc[nH]c1C(=O)N[C@@H](CCCCNC(=O)OC(C)(C)C)C(=O)OC(C)(C)C)C(=O)OC(C)(C)C -5.41%
CC(=O)N1CCN(C(=O)CCC(=O)O)CC1 -4.74%
Cc1ccccc1N(CC(=O)NCCSCc1ccco1)S(C)(=O)=O 3.05%
Cc1ccc(C)c(N(CC(=O)NCCSCc2ccco2)S(C)(=O)=O)c1 12%
Cc1ccc(N(CC(=O)NCCSCc2ccco2)S(=O)(=O)c2ccc(C)cc2)cc1 -4.1%
COc1ccc(N(CC(=O)NCCSCc2ccco2)S(=O)(=O)c2ccc(C)cc2)cc1 -1.79%
O=C(CSc1nc2[nH]ncc2c(=O)[nH]1)Nc1cc(C(F)(F)F)ccc1Cl 3.21%
COc1ccc(CCNC(=O)CCSc2nc(-c3ccco3)cc(C(F)(F)F)n2)cc1 2.48%
CNC(=O)OCc1nc(SSC(C)(C)C)n(C)c1COC(=O)NC -4.09%
O=C(c1c(Cl)cccc1Cl)N1CCN(c2ccccn2)CC1 3.31%
CCOc1ccc2[nH]c(=O)c(CN(Cc3ccco3)C(CC)c3nnnn3Cc3ccccc3)cc2c1 (stereo unspecified) 4.17% and 12.4%
CCC(c1nnnn1Cc1ccccc1)N(Cc1ccco1)Cc1cc2cc(OC)ccc2[nH]c1=O (stereo unspecified) 6.8% and 6.79%
CCOC(=O)c1cc(NC(=O)CNCC(c2ccccc2)N(C)C)cc(C(=O)OCC)c1 (stereo unspecified) -3.03%
O=C1NC(Cc2ccccc2)c2nc3ccccc3c(=O)n2-c2cc3ccccc3cc21 (stereo unspecified) 0.54%
CC1NC(=O)NC1CCCCCC(=O)Nc1ccc(F)c(Cl)c1 (stereo unspecified) -8.82%
Cc1ccc(NC(=O)CCC(=O)Nc2ccc(C)cc2)cc1 2.94%
CCc1cccc(NC(=O)CCSCCC(=O)Nc2cccc(CC)c2)c1 -3.74%
Cc1c(Cl)cccc1NC(=O)CCCCCN1C(=O)CCC1=O -0.64%
CC1NC(=O)NC1CCCCCC(=O)NCCc1ccccc1 (stereo unspecified) 31.4%
Cc1c(F)cccc1NC(=O)CSCC(=O)Nc1ccccc1 4.77%
COC(=O)c1cccc(NC(=O)CSCc2ccccc2)c1 6.61%
O=C(Nc1ccsc1C(=O)N1CCCC1)c1ccccc1 -3.04%
CCOc1cccc(C2C(C#N)=C(N)Oc3cc(C)n(Cc4ccccn4)c(=O)c32)c1OCC (stereo unspecified) 14.3%
CCOC(=O)c1nn(-c2ccc(C)cc2)c(=O)cc1OCC(=O)Nc1cccc(C)c1 -4.53%
COC(=O)c1c(NC(=O)c2ccco2)sc2c1CC(C)(C)NC2(C)C -5.88%
CN(c1ccccc1)P(=O)(N(C)c1ccccc1)N(C)c1ccccc1 -2.89%
CCCCNC(=O)CCn1nc(-c2ccccc2)c2ccccc2c1=O -4.86%
COc1ccc(-c2cc(-c3n[nH]c(=S)n3-c3cccc4ccccc34)[nH]n2)cc1 32.6%
Cc1nc2ccccn2c1-c1csc(NCc2ccco2)n1 5.14%
Cc1ccn2c(-c3csc(NCc4ccco4)n3)c(C)nc2c1 16.9%
CC(=O)Oc1ccccc1/C=C1\CCOC1=O 13.1%
O=C(NCCN1C(=O)S/C(=C\c2ccc(Cl)c(Cl)c2)C1=O)c1cnccn1 20.5%
O=C(c1cc([N+](=O)[O-])ccc1N1CCOCC1)N1CCN(c2ccc([N+](=O)[O-])cc2)CC1 11.3%
O=C(NCc1ccccc1)c1csc2c1CCCCC2 -0.06%
COc1ccccc1CNC(=O)c1csc2c1CCCC2 10.6%
[O-]/C(=C(\C(=S)Nc1ccc(SC(F)F)cc1)[n+]1ccccc1)c1ccc(Cl)cc1Cl -10.3%
COc1cccc(OC)c1C(=O)Nc1nc(-c2ccccc2)cs1 -5.24%
CC(NC(=O)COc1ccccc1Cl)c1ccccc1 (stereo unspecified) -5.9%
CCn1c(SCC(=O)NNC(=O)c2ccc(OC)cc2)nnc1-c1ccco1 -0.44%
CC(=O)Nc1ccc(/C(N=Nc2ccccc2)=N/N=C(N)N)cc1 16.3%
Oc1ccc(/C=N\Nc2nncc(-c3ccccc3)n2)cc1 -5.32%
O=C1c2cc(Br)ccc2OC2C=CC=CC12 (stereo unspecified) -11.4%
COc1cc(CNCCc2c[nH]c3ccccc23)ccc1OCc1ccc(F)cc1 12.4%
COc1cccc(CNCCc2c[nH]c3ccccc23)c1OCc1ccc(F)cc1 1.44%
COc1ccc(C(=Cc2cc(OC)c(OC)cc2[N+](=O)[O-])C(=O)O)cc1 2.43%
CCOC(=O)c1cc2c(C)n(-c3ccc(OCC)cc3)c(C)c2ccc1=O 27.2%
O=C(O)C1Nc2c(C(F)(F)F)ccc(Cl)c2C2C=CCC12 (stereo unspecified) 24.9%
O=[N+]([O-])c1c(O)c(Cl)cc(Cl)c1Cl (tested in a mixture with another compound) -1.68%
O=C(O)C1Nc2c(Cl)cc(Cl)cc2C2C=CCC12 (stereo unspecified) 63.7%
Cc1noc(C)c1COC(=O)c1cnc(Cl)c(Cl)c1 3.39%
O=C(O)C12CC3CC(C1)CC(n1cnc(Cl)n1)(C3)C2 23.7%
Cc1nnc(Oc2ccccc2F)c2ccccc12 0.32%
Cc1cc(C)c2c(c1)C1C=CCC1C(c1ccc(S(=O)(=O)N3CCOCC3)cc1)N2 (stereo unspecified) 27.8% and -8.85%
Cc1cc(C)c(NC(=O)c2ccc(S(=O)(=O)N3CCOCC3)cc2)c(C)c1 -5.2%
Cc1ccc(CN2CC(C(=O)Nc3cccc(S(=O)(=O)N4CCCCC4)c3)CC2=O)cc1 (stereo unspecified) 14.4%
COc1ccc(-c2cc(C(=O)N/N=C/c3ccc4c(c3)OCO4)c3ccccc3n2)c(OC)c1 -3.1%
COc1ccc(/C=N/NC(=O)c2cc(-c3ccccc3OC)nc3ccccc23)cc1COC(C)=O -2.13%
CC(C)(C)c1cc(C(=O)Nc2ccccc2)ccn1 11.4%
Cc1ccccc1C(=O)O/N=C(\c1ccccc1)c1ccccn1 5.71%
O=C(O)c1ccc2c(c1)-c1cc(C(=O)O)ccc1S2(=O)=O -4.26%
Cc1nonc1-c1csc(N)n1 -6.95%
Cc1ccn2cc(C34CC5CC(CC(C5)C3)C4)nc2c1 17%
COc1cc(NC(=O)CSc2ccc(-c3ccco3)nn2)cc(OC)c1 0.78%
CC(C)CCSc1cc(NCCO)c([N+](=O)[O-])c2nonc12 -1.66%
CCC(=O)OCCNc1cc(SCCC(=O)OC)c2nonc2c1[N+](=O)[O-] 20%
CN(CCO)c1cc(Sc2nc3ccccc3s2)c2nonc2c1[N+](=O)[O-] 1.28%
CCC(=O)OCCNc1cc(Sc2nc3ccccc3s2)c2nonc2c1[N+](=O)[O-] 5.25%
CCC(=O)OCCNc1cc(Sc2nccn2C)c2nonc2c1[N+](=O)[O-] -4.53%
CC(=O)OCCCNc1cc(Sc2ccc(C)cc2)c2nonc2c1[N+](=O)[O-] 15.4%
CCN(CC)c1cc(NCCO)c([N+](=O)[O-])c2nonc12 0.97%
Cc1ccc(Sc2cc(NCCCO)c([N+](=O)[O-])c3nonc23)cc1 9.02%
CCCN1CCc2c(sc(NC(=O)CCS(=O)(=O)c3ccccc3)c2C(N)=O)C1 0.13%
CCOC(NC(=O)c1ccccc1)C(NC(=O)c1ccccc1)OCC (stereo unspecified) -1.18%
COc1ccccc1CC(O)CC1c2c(cc3c(c2OC)OCO3)CCN1C (stereo unspecified) -0.54%
CC(=O)c1cc(C)ccc1OC(=O)c1cccc2nc(C)oc12 3.65%
COC(=O)c1ccccc1N=Nc1c(C)n[nH]c1C -7.02%
COC(=O)CN1C(=O)C2(OCCCO2)c2cc(Br)ccc21 -2.05% and -8.37%
CN1CCN(C(=O)c2cc3c(C(F)(F)F)nn(C)c3s2)CC1 6.37%
O=C(COc1ccc(Cl)cc1Cl)N(Cc1ccco1)C1CCS(=O)(=O)C1 (stereo unspecified) -2.82%
O=C(Cc1c(F)cccc1Cl)N1CCN(S(=O)(=O)c2cccc(F)c2)CC1 -1.72%
O=C(O)C1CC=CCC1C(=O)N1CCc2ccccc21 (stereo unspecified) 23.4%
O=C(C1CCCCC1)N1CCc2ccccc21 3.73%
CCN(CC)S(=O)(=O)c1ccc(OCC(=O)NC(=O)Cc2ccccc2)c([N+](=O)[O-])c1 1.51%
C=C(c1ccc(OC)cc1)c1ccc(OC)cc1 13.2%
O=C(c1ccccc1)c1ccc(OCCO)cc1 -4%
